Rows were chosen to be rich in hits. Some 0.97% of all compounds tested hit in one or more screens of this group.
MmCpn inh – Inhibitors of TCP-1 ring complex (TRiC) of Methanococcus maripaludis (MmCpn): qHTS | Chaperonin Mm-Cpn (Methanococcus maripaludis) | purified Mm-Cpn ATPase, ADP Transcreener TR-FRET | Potency, µM (titrated, usually from 76.9 µM), most hits filed as inhibitors | 330,000 compounds, 0.031% hits | AID 504842, 2011; further: nearly all actives have a fitted effect of over 80% in size
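Purified archaeal Mm-CPN (25nM final) preincubated 10 min at 37degC with compound, then 10uM ATP for 30 min at 37degC; ADP measured by HTRF Transcreener TR-FRET; buffer 30 mM TRIS pH 7.4, 100mM KCl, 5mM MgCl2, 1mM DTT.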
uPA generation – qHTS for Inhibitors of Cell Surface uPA Generation; Potency, µM (top dose mostly 38.3 µM), most hits filed as inhibitors; cell surface uPA generation assay, qHTS; AID 540303, 2011; 330,000 compounds, 0.31% hits; active means well fitted inhibition curve with a large enough effect; inconclusive means small, poorly fitted or top-dose-only effect; inactive means no such curve, though single readings can be large or run the other way; tested in mouse RAW 264.7 cells; further: nearly all actives have a fitted effect of over 55% in size
Epigenetic derep – Quantitative High-Throughput Screen for Regulators of Epigenetic Control | Potency, µM (top dose mostly 53.9 µM), hits mostly activators | murine LDR cells, GFP reporter derepression, 30 h | AID 1865, 2009 | 280,000 compounds, 0.2% hits; further: nearly all actives have a fitted effect of over 60% in size
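Derepression of a silenced CMV-GFP reporter in murine LDR cells is scored by enumerating GFP-positive cells with a laser-scanning microplate cytometer after 30 hours of treatment at 37 C.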
CCT modulator – High-Throughput Screening for Modulators of Cytosolic Chaperonin Activity; purified chaperonin ATPase assay, HTRF ADP detection, 30 min; activity change, % (concentration not given with the values), hits read low; 360,000 compounds, 0.3% hits; AID 651819, 2012; in the data active means activity change below about -30%
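Enzyme 40 or 20 nM (batch-dependent) in Tris pH 7.4/KCl/MgCl2/DTT; cpd 76 uM single point; ATP 10 uM; 30 min 37 °C; Transcreener ADP HTRF detection, 30 min RT; ratio 665/615.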
Akt phos inh – HTS Assay for Inhibitors of Akt Phophorylation: Primary Screen | Neuro2A IGF-stimulated pAkt S473 HTRF, 20 min; hits give low values | activity change, % for hits at 50 µM | 360,000 compounds, 0.32% hits | AID 651550, 2012; in the data active means activity change below about -80%; inconclusive means mostly about -51% to -80%
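Neuro2A cells in DMEM with 0.5% FBS, overnight at 37 deg C, given compound at single 50 µM final, then IGF (6 nM final) for 20 min at 37 deg C. Lysed; phospho-Akt Ser473 by HTRF after 24 h, 665/615 ratio.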
MBNL1-CUG inh – qHTS Assay for Inhibitors of MBNL1-poly(CUG) RNA binding; Muscleblind-like protein 1 (Homo sapiens), Q9NR56; TR-FRET MBNL1-His/biotin-(CUG)12 binding, 665/545 ratio; Potency, µM (highest dose often 57.5 µM), actives largely listed as inhibitors; 280,000 compounds, 0.036% hits; AID 2675, 2010; active means well fitted inhibition curve with a large enough effect in the signal ratio, with a control signal flat, not every such curve was filed as active; inconclusive means small, poorly fitted or top-dose-only effect, or effect the other way, or a change in a side signal; inactive means no such curve, though single readings can be large or run the other way; the % refers to the signal ratio
Target sequence (Q9NR56 whole entry, looked up): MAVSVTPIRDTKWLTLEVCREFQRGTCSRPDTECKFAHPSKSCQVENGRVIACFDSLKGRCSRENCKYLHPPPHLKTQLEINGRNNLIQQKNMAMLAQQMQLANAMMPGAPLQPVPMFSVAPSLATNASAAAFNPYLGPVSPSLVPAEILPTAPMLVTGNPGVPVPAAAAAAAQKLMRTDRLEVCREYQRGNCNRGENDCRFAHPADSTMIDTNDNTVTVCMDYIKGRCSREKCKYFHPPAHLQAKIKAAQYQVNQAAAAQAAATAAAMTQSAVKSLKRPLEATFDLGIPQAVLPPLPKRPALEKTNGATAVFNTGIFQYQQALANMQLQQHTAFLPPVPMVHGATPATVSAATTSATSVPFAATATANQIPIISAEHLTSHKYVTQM
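Ratiometric TR-FRET (665 over 545 nm, excitation 340 nm) tracks disruption of MBNL1-His/biotin-(CUG)12 complex after 60 min at room temperature, with compounds at 92 nM to 58 uM final.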
MBNL1-CUG FRET – qHTS Assay for Inhibitors of MBNL1-poly(CUG) RNA binding: Initial hit validation from the primary screen; shares compounds with MBNL1-CUG inh; TR-FRET MBNL1-His / biotin-(CUG)12 binding, 60 min; Potency, µM (series often up to 57.6 µM), actives largely listed as inhibitors; 140 compounds, 50% hits; AID 493199, 2011
MBNL1-CUG Alpha – qHTS Assay for Inhibitors of MBNL1-poly(CUG) RNA binding: Initial hit validation in AlphaScreen assay for MBNL1-(CUG)12 binding. shares compounds with MBNL1-CUG inh. AlphaScreen MBNL1-His / biotin-(CUG)12 binding. Potency, µM (series often up to 57.7 µM), hits mostly inhibitors. 140 compounds, 30% hits. AID 493205, 2011
Menin-MLL HTRF – qHTS Assay for Inhibitors of MBNL1-poly(CUG) RNA binding: Counterscreen HTRF assay | shares compounds with MBNL1-CUG inh | His-Menin/biotin-MLL peptide TR-FRET counterscreen | Potency, µM (highest dose often 57.6 µM), hits mostly inhibitors | 120 compounds, 20% hits | AID 651843, 2012
Each line names hits and unclear results; the compound was inactive in the other large screens (follow-up assays come after a bar, where shown). Unless noted, the call rests on the fitted dose curve; in most records, active means well fitted curve in the direction sought with a large enough effect; inconclusive means small, poorly fitted or top-dose-only effect, or another doubt; inactive means no such curve, though single readings can be large; an effect the other way counts as inactive or inconclusive.

CCCc1cc2c(n1Cc1ccco1)C(C)C1CN(C(=O)c3ccccc3)C(C)(C(=O)OC)C21 (stereo not drawn)	none (no result: MmCpn inh, uPA generation, CCT modulator, Akt phos inh, MBNL1-CUG inh)
CC1=CC2/C=C(\C)CCC(O)C(O)/C=C/C(=O)C23C(=O)NC(CC(C)C)C3C1C (stereo not drawn)	uPA generation 1µM (no result: MmCpn inh)
CCn1cc(CN2CCCC(C(=O)c3cccc(OC)c3)C2)c(C)n1 (stereo not drawn)	MBNL1-CUG inh 50µM | MBNL1-CUG FRET inconclusive | MBNL1-CUG Alpha inactive | Menin-MLL HTRF inactive
Cc1cccc(-n2c(/C=C/c3ccccn3)nc3ccccc3c2=O)c1	CCT modulator -38 (no result: Epigenetic derep)
Cn1c(=O)oc2cc(S(=O)(=O)N3CCCc4ccccc43)ccc21	uPA generation 2.2µM
Cn1cccc1-c1cccnc1	none (no result: MmCpn inh, uPA generation, CCT modulator, Akt phos inh, MBNL1-CUG inh)
C/C1=C\[C@@H](C)C/C=C/[C@H]2[C@@H]3O[C@]3(C)[C@@H](C)[C@H]3[C@H](Cc4c[nH]c5ccccc45)NC(=O)[C@]32C(=O)/C=C/C(=O)[C@@H]1O	uPA generation 0.79µM, Epigenetic derep inconclusive (no result: MmCpn inh)
Cc1ccsc1C(=O)C1CCCN(Cc2ccc(-n3cccn3)cc2)C1 (stereo not drawn)	MBNL1-CUG inh 6.3µM | MBNL1-CUG FRET 3.3µM | MBNL1-CUG Alpha inconclusive | Menin-MLL HTRF 18µM
Cn1c(=O)oc2cc(S(=O)(=O)Nc3ccccc3O)ccc21	uPA generation inconclusive
O=C(O)CCCCC1SCC2NC(=O)NC21 (stereo not drawn)	MBNL1-CUG inh 0.1µM | MBNL1-CUG FRET 0.041µM | MBNL1-CUG Alpha 0.0041µM | Menin-MLL HTRF 0.015µM
CCN(CC)Cc1c[nH]c2ccccc12	none
OC[C@@H]1CCCN2CCCC[C@@H]12	none (no result: MmCpn inh, uPA generation, CCT modulator, Akt phos inh, MBNL1-CUG inh)
O=c1[nH]c(=O)n(-c2cccc(Cl)c2)c(O)c1C=NCCCN1CCOCC1	none
CCOC(=O)C(O)(c1ccc(N(CC)S(=O)(=O)c2ccccc2)cc1)C(F)(F)F (stereo not drawn)	none
CC(C)(O)C1O[C@H]2CC[C@@]3(C)[C@@](O)(CC[C@H]4Cc5c([nH]c6ccccc56)[C@@]43C)C2=CC1=O (stereo partly drawn)	none (no result: MmCpn inh, uPA generation, CCT modulator, Akt phos inh, MBNL1-CUG inh)
COc1cc([C@@H]2c3cc4c(cc3[C@@H](OC)[C@H]3COC(=O)[C@H]23)OCO4)cc(OC)c1O	uPA generation 1.6µM
Oc1ccccc1/C=N/NP(=S)(c1ccccc1)c1ccccc1	none
C=CC[C@]1(O)CCC2C3CCC4=CCCCC4C3CCC21C (stereo partly drawn)	none (no result: MmCpn inh, uPA generation, CCT modulator, Akt phos inh, MBNL1-CUG inh)
CN1CCC2(CC1)C(C#N)=C(N)NC(S)=C2C#N	MBNL1-CUG inh 4µM | MBNL1-CUG FRET 33µM | MBNL1-CUG Alpha inactive | Menin-MLL HTRF 16µM
CN(CCc1ccccc1)Cc1c[nH]c2ccccc12	uPA generation 2.2µM (no result: Epigenetic derep)
Cc1ccc(-n2c(O)c(C=NCCN3CCOCC3)c(=O)[nH]c2=O)cc1	Akt phos inh -128%
CCCn1cc(CN2CCCC(C(=O)c3cccc(OC)c3)C2)c(C)n1 (stereo not drawn)	none
COc1ccc(NC(=O)c2sc3nc4c(cc3c2N)N2CCC4CC2)cc1OC	none (no result: MmCpn inh, uPA generation, CCT modulator, Akt phos inh, MBNL1-CUG inh)
Nc1cccc(-c2nc3ccc(C(=O)c4ccccc4)cc3[nH]2)c1	uPA generation 2µM (no result: Epigenetic derep)
CN1[C@@H]2CC[C@H]1CC(OC(c1ccc(F)cc1)c1ccc(F)cc1)C2 (stereo partly drawn)	none (no result: MmCpn inh, uPA generation, CCT modulator, Akt phos inh, MBNL1-CUG inh)
Cc1ccsc1C(=O)C1CCCN(Cc2c(C)nn(C(C)C)c2C)C1 (stereo not drawn)	MBNL1-CUG inh 32µM | MBNL1-CUG FRET 41µM | MBNL1-CUG Alpha inactive | Menin-MLL HTRF inactive
COc1ccc(-n2c(/C=C/c3ccc4c(c3)OCO4)nc3ccccc3c2=O)cc1	CCT modulator -40
Cc1ccc2[nH]c(C(=O)N/N=C/c3ccccc3O)c(C)c2c1	uPA generation 3.5µM (no result: Epigenetic derep)
CCN1CCN(c2cc(C)c3cc(NC(=O)c4ccc(OC)c(OC)c4)ccc3n2)CC1	uPA generation 7.9µM
CN[C@@H]1C[C@H](c2ccc(Cl)c(Cl)c2)c2ccccc21	none (no result: MmCpn inh, uPA generation, CCT modulator, Akt phos inh, MBNL1-CUG inh)
CCCCCCC(Cl)(Cn1ccnc1)c1ccccc1 (stereo not drawn)	CCT modulator -35 (no result: MmCpn inh, Epigenetic derep, MBNL1-CUG inh)
Cc1ccc(N)c(C(=O)c2ccccc2)c1	none
Cc1ccccc1CN1C(=O)C(C)N=C(c2ccccc2)c2ccccc21 (stereo not drawn)	none (no result: MmCpn inh, uPA generation, CCT modulator, Akt phos inh, MBNL1-CUG inh)
c1cncc([C@@H]2CCCCN2)c1	none (no result: MmCpn inh, uPA generation, CCT modulator, Akt phos inh, MBNL1-CUG inh)
CCCCCCn1c(O)c(C=NCCCn2ccnc2)c(=O)[nH]c1=O	none
COc1ccc2nc(NC(=O)CCc3nc(C4=CCN(C)CC4)no3)sc2c1	MBNL1-CUG inh 20µM | MBNL1-CUG FRET inconclusive | MBNL1-CUG Alpha 16µM | Menin-MLL HTRF inconclusive
CCN(c1ccc(C(O)(C(=O)OC)C(F)(F)F)cc1)S(=O)(=O)c1ccccc1 (stereo not drawn)	Akt phos inh -125%
C[n+]1ccc(-c2ccccc2)c2ccccc21	uPA generation inconclusive, CCT modulator -32 (no result: Epigenetic derep, MBNL1-CUG inh)
Nc1c(C(=O)Nc2ccc3c(c2)OCCO3)nnn1CCc1ccccc1	uPA generation 7.9µM
COc1cc(C2c3cc4c(cc3C(O)C3COC(=O)C23)OCO4)cc(OC)c1O (stereo not drawn)	none (no result: MmCpn inh, uPA generation, CCT modulator, Akt phos inh, MBNL1-CUG inh)

Assay outcomes as filed in PubChem.
